Experiments:
Assay in all cases: log2 ratio of Biotin-Ahx-Ub-VS probe labelling (fragment/DMSO); higher = less target engagement (more negative = stronger competition), active = hit call of the paper (q ≤ 0.05, log2 ratio ≤ -1)
Details in all cases: compound concentration: 200 uM; treatment time: 3 h
USP34 = USP34 (UniProt Q70CQ2)
How it was run: (§1)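 Average log2 ratios of fragment over vehicle were obtained by unpaired t-test from global-median-normalised Spectronaut label-free quantities. Proteins with ≥2 unique peptides were included. HEK293T lysate (495 µg per sample) was treated in triplicate with fragment at 200 µM or vehicle for 3 h, then with Biotin-Ahx-Ub-VS at 0.5 µM final for 1 h, and labelled DUBs were NeutrAvidin-enriched and run by diaPASEF LC-MS/MS.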

USP36 = biological target: T1, USP36 (UniProt Q9P275)
T1 sequence (whole entry): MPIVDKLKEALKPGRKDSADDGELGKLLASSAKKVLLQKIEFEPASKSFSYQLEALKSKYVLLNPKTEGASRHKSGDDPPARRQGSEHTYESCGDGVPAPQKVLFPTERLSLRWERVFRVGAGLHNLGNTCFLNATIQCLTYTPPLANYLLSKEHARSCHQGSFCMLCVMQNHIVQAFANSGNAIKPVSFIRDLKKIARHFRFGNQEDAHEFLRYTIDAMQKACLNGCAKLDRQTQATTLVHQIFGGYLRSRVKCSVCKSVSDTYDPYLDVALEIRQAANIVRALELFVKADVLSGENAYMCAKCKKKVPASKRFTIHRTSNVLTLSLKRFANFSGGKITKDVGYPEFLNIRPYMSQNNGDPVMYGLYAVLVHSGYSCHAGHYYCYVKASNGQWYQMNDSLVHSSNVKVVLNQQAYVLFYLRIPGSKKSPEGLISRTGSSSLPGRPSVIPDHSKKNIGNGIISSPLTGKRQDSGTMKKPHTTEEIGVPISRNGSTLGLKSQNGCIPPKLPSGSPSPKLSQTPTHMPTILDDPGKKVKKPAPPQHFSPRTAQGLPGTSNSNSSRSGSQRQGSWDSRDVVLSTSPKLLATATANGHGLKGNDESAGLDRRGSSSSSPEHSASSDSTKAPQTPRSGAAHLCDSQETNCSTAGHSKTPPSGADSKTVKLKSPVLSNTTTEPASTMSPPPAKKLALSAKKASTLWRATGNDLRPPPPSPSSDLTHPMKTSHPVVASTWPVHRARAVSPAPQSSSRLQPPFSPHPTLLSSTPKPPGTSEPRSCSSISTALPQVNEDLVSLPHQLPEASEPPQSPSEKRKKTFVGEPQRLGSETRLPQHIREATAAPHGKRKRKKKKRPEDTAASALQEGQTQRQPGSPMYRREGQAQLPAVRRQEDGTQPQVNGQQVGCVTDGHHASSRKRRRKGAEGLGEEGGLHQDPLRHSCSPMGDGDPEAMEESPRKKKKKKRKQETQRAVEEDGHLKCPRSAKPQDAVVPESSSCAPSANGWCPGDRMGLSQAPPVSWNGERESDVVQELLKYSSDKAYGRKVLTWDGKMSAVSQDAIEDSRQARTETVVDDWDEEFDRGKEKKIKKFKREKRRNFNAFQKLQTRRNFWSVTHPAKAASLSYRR
How it was run: as §1

USP38 = biological target: T2, USP38 (UniProt Q8NB14)
T2 sequence (whole entry): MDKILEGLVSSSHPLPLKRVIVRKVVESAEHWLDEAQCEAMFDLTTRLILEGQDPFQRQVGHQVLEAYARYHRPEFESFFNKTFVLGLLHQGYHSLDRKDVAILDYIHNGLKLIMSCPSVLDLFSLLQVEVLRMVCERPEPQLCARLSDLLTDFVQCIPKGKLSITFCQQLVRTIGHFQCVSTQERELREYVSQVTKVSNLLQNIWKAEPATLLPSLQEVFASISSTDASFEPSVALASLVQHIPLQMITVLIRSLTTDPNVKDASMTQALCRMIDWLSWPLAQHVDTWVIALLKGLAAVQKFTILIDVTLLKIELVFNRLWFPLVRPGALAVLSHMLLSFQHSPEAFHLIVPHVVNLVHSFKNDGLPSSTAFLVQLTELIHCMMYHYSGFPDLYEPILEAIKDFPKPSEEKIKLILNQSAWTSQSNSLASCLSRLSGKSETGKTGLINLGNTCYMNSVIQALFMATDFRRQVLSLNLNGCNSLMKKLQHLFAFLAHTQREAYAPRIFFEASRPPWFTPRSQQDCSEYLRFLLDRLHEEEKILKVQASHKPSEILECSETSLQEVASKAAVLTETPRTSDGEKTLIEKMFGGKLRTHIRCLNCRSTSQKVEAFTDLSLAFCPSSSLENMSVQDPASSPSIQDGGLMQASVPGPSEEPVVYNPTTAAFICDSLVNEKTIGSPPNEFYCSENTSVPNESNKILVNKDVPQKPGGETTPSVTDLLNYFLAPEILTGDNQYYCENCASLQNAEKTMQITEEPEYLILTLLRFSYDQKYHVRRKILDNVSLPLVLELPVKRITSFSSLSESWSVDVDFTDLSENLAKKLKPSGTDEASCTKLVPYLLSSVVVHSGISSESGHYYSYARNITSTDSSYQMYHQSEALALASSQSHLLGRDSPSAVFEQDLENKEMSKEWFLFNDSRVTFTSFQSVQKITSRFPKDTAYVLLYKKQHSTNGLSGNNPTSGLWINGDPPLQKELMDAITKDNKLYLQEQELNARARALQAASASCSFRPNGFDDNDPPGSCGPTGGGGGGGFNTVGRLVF
How it was run: as §1

USP39 = biological target: T3, USP39 (UniProt Q53GS9)
T3 sequence (whole entry): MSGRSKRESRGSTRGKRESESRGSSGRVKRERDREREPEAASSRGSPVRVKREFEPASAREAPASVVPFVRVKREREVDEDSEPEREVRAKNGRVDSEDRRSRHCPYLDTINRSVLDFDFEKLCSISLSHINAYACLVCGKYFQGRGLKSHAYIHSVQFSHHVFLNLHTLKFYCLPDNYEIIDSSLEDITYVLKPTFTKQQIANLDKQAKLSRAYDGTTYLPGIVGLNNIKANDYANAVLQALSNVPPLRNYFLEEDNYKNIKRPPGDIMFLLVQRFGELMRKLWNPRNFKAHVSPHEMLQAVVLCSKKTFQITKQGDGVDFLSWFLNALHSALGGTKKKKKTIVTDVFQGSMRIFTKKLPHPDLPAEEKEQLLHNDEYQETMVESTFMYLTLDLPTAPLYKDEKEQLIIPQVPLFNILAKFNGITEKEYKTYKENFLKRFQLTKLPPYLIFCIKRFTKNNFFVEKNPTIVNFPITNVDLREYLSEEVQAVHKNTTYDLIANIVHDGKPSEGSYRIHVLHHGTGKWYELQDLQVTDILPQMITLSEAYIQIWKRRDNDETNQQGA
How it was run: as §1

USP4 = biological target: T4, USP4 (UniProt Q13107)
T4 sequence (whole entry): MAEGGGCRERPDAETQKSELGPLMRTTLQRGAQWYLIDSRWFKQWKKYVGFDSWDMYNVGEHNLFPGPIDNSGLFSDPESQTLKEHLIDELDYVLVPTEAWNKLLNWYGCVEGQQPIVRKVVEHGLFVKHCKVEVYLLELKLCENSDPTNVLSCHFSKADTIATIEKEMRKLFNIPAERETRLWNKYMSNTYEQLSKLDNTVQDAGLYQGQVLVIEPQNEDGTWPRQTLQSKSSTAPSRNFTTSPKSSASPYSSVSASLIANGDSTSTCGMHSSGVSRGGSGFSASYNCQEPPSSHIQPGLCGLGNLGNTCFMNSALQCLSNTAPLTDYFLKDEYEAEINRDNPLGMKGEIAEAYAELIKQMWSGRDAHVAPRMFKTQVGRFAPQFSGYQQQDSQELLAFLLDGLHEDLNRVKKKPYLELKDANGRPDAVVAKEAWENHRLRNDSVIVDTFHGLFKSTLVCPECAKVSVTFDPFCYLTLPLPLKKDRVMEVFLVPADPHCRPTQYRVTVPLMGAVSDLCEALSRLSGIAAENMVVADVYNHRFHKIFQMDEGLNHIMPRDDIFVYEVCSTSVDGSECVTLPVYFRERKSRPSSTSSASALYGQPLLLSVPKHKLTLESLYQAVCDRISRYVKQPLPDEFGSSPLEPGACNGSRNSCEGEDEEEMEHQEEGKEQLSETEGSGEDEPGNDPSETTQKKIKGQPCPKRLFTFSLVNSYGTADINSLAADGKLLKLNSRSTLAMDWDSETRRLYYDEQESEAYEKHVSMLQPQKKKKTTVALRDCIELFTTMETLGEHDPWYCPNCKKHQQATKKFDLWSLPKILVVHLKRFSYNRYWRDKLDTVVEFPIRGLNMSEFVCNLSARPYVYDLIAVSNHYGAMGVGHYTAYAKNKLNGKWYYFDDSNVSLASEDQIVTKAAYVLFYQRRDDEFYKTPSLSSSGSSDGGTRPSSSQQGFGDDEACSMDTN
How it was run: as §1

Measured: log2 ratio of Biotin-Ahx-Ub-VS probe labelling

Chain of USP34 (Q70CQ2 whole entry, the tested form may be a part): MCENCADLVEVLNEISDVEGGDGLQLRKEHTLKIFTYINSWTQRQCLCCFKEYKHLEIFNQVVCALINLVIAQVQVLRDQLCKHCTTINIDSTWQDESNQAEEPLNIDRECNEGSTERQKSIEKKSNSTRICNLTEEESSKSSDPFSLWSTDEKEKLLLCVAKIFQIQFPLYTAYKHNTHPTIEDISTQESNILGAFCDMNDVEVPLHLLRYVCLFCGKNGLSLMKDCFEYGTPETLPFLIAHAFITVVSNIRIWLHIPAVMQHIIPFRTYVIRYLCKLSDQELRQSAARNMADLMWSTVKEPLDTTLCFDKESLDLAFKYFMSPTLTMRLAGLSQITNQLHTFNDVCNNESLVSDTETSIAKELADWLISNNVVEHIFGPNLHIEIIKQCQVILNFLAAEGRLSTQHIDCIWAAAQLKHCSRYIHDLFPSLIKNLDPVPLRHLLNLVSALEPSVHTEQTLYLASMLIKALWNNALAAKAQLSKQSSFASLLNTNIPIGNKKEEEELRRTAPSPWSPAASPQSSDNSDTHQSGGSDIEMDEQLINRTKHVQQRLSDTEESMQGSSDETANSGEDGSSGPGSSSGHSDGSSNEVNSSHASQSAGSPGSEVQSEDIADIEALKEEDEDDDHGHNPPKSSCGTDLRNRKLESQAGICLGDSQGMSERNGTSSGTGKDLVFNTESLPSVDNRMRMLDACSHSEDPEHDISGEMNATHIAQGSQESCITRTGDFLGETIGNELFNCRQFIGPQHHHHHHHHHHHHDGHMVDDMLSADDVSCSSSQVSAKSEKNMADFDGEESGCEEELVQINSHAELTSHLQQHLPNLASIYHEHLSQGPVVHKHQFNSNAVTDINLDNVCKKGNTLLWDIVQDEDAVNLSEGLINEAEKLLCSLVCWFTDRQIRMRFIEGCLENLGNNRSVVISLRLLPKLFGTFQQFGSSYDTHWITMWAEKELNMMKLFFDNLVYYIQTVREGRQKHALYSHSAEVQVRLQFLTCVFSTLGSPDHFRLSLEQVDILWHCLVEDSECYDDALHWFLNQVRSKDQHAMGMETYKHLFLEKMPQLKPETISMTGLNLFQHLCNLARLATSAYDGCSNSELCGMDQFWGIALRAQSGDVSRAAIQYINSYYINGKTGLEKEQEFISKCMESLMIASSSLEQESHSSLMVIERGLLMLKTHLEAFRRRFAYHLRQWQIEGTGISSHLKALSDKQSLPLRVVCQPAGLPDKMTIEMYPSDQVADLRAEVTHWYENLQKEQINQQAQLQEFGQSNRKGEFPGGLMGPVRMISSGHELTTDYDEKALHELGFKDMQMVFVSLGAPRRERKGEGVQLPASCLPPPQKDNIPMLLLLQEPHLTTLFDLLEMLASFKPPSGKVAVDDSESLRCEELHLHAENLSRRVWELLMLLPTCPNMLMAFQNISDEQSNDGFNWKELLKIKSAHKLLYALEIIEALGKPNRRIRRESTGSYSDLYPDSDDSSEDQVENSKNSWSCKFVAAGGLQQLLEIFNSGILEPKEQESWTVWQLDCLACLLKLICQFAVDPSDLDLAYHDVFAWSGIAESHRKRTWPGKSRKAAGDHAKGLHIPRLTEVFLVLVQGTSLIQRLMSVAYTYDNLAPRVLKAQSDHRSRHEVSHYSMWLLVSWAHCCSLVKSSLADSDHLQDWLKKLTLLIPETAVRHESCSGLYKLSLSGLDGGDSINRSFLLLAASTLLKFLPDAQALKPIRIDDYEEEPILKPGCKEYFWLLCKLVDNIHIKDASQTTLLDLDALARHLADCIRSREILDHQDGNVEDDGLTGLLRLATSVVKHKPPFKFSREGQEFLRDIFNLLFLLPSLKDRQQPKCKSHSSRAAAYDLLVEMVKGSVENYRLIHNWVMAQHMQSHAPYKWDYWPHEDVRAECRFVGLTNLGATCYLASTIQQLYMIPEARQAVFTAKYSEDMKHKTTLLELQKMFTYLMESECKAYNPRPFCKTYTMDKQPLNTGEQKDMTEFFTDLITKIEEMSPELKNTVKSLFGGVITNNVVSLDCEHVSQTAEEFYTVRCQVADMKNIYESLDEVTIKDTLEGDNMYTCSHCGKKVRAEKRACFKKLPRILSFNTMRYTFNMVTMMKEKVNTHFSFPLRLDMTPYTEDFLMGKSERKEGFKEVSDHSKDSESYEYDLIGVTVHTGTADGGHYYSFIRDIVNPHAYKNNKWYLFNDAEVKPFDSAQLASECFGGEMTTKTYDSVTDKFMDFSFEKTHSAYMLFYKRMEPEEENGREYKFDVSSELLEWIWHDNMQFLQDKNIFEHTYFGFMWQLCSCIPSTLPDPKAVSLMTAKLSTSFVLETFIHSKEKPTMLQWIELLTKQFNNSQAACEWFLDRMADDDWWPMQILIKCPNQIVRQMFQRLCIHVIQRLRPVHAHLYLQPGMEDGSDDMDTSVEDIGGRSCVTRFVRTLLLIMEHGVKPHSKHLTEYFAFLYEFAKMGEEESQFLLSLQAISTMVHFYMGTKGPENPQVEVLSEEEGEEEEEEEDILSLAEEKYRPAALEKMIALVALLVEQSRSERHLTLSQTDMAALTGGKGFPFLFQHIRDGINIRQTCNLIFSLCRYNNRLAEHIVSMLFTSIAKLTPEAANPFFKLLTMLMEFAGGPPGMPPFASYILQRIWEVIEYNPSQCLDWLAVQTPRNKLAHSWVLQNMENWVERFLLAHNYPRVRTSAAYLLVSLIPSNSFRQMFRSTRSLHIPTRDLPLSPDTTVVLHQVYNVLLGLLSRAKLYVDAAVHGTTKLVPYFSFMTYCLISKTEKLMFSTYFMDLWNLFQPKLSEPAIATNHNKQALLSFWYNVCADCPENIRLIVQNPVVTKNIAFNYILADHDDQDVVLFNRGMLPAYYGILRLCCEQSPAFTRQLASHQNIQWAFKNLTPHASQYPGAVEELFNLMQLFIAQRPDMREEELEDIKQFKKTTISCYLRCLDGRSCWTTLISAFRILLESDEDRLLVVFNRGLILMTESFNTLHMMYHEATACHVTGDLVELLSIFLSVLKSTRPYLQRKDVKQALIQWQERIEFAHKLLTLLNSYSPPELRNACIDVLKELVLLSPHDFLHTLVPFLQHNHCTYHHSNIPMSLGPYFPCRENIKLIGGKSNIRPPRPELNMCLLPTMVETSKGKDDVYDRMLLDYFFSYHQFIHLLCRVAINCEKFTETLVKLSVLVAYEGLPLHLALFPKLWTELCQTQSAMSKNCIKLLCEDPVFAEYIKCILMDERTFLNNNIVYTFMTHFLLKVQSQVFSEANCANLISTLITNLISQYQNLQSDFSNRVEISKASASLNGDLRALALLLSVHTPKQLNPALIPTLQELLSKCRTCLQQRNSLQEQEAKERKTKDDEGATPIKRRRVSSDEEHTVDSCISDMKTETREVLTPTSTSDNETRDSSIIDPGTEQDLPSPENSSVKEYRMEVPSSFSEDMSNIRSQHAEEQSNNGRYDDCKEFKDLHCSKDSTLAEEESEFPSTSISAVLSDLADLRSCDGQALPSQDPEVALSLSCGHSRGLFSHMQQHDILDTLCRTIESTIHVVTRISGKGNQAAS

Cl.O=C(CN1CCN(C(=O)CCl)CC1)Nc1ccc(F)cc1
inactive: USP34 0.1 | USP36 -0.231 | USP38 -0.043 | USP39 0.0696 | USP4 0.142
